# Only a selection was taken, and hits are over-represented in it overall.
# Pf Dd2 inh: blocks in vitro growth of P. falciparum Dd2; P. falciparum Dd2 growth, SYBR Green, 72 h; Potency, µM (titrated, usually from 28.9 µM), without a hit: at the highest dose activity, negative = inhibition, usual class: inhibitors; 4.3% of 120,000 active; AID 1347417; active = well fitted inhibition curve with a large enough effect;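 note: plate controls were DMSO vehicle for no effect and reference drug for full effect; nearly all actives have a fitted effect of over 65% in size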
#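 Infected erythrocytes (Dd2, 0.3% parasitemia, 2.5% hematocrit final) are added to compound in RPMI-1640/Albumax II medium, grown 72 h at 37C in low oxygen, then lysed with saponin/Triton-X containing SYBR Green and read by fluorescence.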
# * marks the source's active call; other numbers are inactive results; i = inactive; [ ] = remark or other dose. Potency is the fitted concentration of half-maximal effect.
SMILES,Pf Dd2 inh
COc1cccc(NC(=O)Cn2c(=O)n(-c3ccccc3)c(=O)c3c4c(sc32)CCCC4)c1,i
O=c1n(-c2ccc(C(F)(F)F)cc2)nc2n1CCN(Cc1ccsc1)C2,-21%
O=C(c1ccc(F)cn1)N1CC(F)(F)C[C@H]1c1nc(C2CC2)no1,-1%
Cc1n[nH]c(C)c1CCC(=O)N1CCC(c2nn(C)c(=O)n2C2CCCC2)CC1,-7%
COCC(=O)N[C@@H]1CN(C(=O)c2ccnn2C)CC[C@@H]1c1nc(C)no1,64%[5.79 µM]
COc1ccc(CN2CCc3oc(C)c(C(=O)NCc4cccnc4)c3C2)cc1,11µM*
COC(=O)CNC(=O)C1CCc2nnc(-c3ccc(Cl)nc3)n21 (configuration not stated),71%
COc1cccc(CN2CCc3nc(C(=O)Nc4cccnc4)oc3CC2)c1,-3%[44.1 µM]
CN(CC(=O)N1CCN(Cc2ccccc2)CC(O)C1)C1CCCC1 (configuration not stated),8.9µM*
CCN1CCC(O)(c2csc(CN(CC)CC)n2)CC1,4%[44.1 µM]
Cc1nc2ccccc2n1CCC(=O)N1CCc2[nH]cnc2C1C(=O)O (configuration not stated),-1%
Cc1cc(C(=O)N2CCCN(S(C)(=O)=O)C(c3ccccc3)CC(=O)NCC2)nn1C (configuration not stated),-9%
O=C(NCCc1ccncc1)C1CN(Cc2cccnc2)CC12CCOCC2 (configuration not stated),-9%
NC(=O)[C@H](Cc1cccs1)NC(=O)[C@@]1(O)C[C@@H](O)[C@H](O)[C@@H](NC(=O)CC2(CC(=O)O)CCCC2)C1,4%
O=C(c1ccc(F)cc1Cl)N1CCC(Cc2nc(-c3ccccc3)no2)CC1,i
CC(C)c1ccc(CC(=O)N2CCCc3ncc(C(=O)Nc4ccccn4)cc32)cc1,7.9µM*
Cn1nccc1CN1CCn2c(nnc2-c2ccc(Cl)cc2)C1,-12%
C[S+](=O)([O-])N1CCCC2(CC(c3ccccn3)=NO2)C1 (configuration not stated),21%[44.1 µM]
CC1=C(C(=O)Nc2cc(Cl)ccc2C)C(c2ccccc2F)n2ncnc2N1 (configuration not stated),10%
CN1CC[C@H]2CN(C(=O)c3ccccc3-n3cccn3)C[C@@]2(C(=O)O)C1,4%
CCOC(=O)C1(Cc2ccccc2Cl)CCN(C(=O)c2ccsc2)CC1,-6%
O=C(c1ccccc1Cl)N1CCn2c(nnc2-c2ccccc2)C1,-20%[44.1 µM]
O=C1[C@H]2CNC[C@H]2C(=O)N1CCc1ccccc1,13%
Cc1cc(C(=O)N(CCC(=O)NCCC(C)C)CCC(C)C)c(C)o1,11µM*
CCc1ccc(CNC(=O)c2cc(-c3ccc(Cl)s3)nc3ccccc23)cc1,4%
SMILES,Pf Dd2 inh
O=C(Cn1cccc1-c1nc(-c2ccc3c(c2)OCO3)no1)NCCc1ccccc1,65%
CCc1cccc(NC(=O)Cn2c(=O)n(CC3CCC(C(=O)NCCc4ccccc4)CC3)c(=O)c3ccccc32)c1 (configuration not stated),3.5µM*
COCCN1C(=O)c2ccccc2C(C(=O)NC2CCCCCC2)C12CCCC2 (configuration not stated),-13%
Cn1cccc1C(=O)N1CCC(c2nn(C)c3c2COCC3)CC1,i[5.79 µM]
CCS(=O)(=O)Nc1ccc(C2(C(=O)NCc3ccc(F)cc3F)CCCCC2)cc1,i
CC1=C(C(=O)OC2CCCCCC2)C(c2c(F)cccc2Cl)CC(=O)N1 (configuration not stated),-14%
O=C(NCCc1cccs1)C1CCN(C(=O)c2ncn3c2COC(c2ccccc2)C3)CC1 (configuration not stated),-24%
O=C1[C@@H]2C[C@@H](CN2Cc2ccc(Cl)cc2)Oc2ccccc2N1CC1CC1,13µM*
COc1ccc(-c2cc3c(ccn3C)c(C(=O)NCCc3cnc[nH]3)n2)cn1,i
COc1ccc(NC(=O)N2CCC(Oc3ncccc3C(=O)N3CCOCC3)C2)c(C)c1 (configuration not stated),85%
N#Cc1ccc(CN2CCCC(c3nc(-c4cccnc4)no3)CCNC(=O)CC2)cc1 (configuration not stated),4µM*
CCc1ccc(-n2c(=O)c3c4c(sc3n(CC(=O)c3ccc(Br)cc3)c2=O)CCC4)cc1,-24%
Cc1ncc(CN2CCC(C(=O)O)(n3ccc(-c4ccco4)n3)CC2)[nH]1,-4%
COCCN(CCOC)S(=O)(=O)c1ccc(C(=O)Nc2sc3c(c2C(N)=O)CCCC3)cc1,8%
CCc1ccccc1NC(=O)C1CCCN(S(=O)(=O)c2cccc3nsnc23)C1 (configuration not stated),-24%
CC(=O)Nc1ccc(CNC[C@H]2Cn3c(-c4ccc(F)cc4)cnc3CO2)cc1,-41%[44.1 µM]
CCC[C@@H]1CN(S(=O)(=O)c2ccc(OC(F)F)cc2)C[C@H]1N(C)C,5.6µM*
CCOC(=O)C1=C(C)N=C2SC=C(CC(=O)NC(C)CC)N2C1c1cccc([N+](=O)[O-])c1 (configuration not stated),i
Cc1ccc(-c2cn3c(n2)sc2cc(C(=O)NC4CCCCCC4)ccc23)cc1,1%
O=C(c1ccc(Cn2ccnc2)o1)N1CCC2(CC1)NCCc1c2[nH]c2ccccc12,13µM*
O=C(c1ccc(F)c(Cl)c1)N1CCCC2(C1)NC(=O)N(Cc1ccccc1)C2=O (configuration not stated),-24%
COc1ccc(CC(=O)N2CCC(c3n[nH]c(=O)n3Cc3ccc(F)cc3)CC2)cc1,i
CCN1C(=O)C2(CCN(S(=O)(=O)c3ccc(C)c(C)c3)CC2)c2ccccc21,i
CCNC(=O)[C@@H]1C[C@H](NC(=O)c2ccc(CC)s2)CN1C1CCOCC1,-8%
Cc1ccc(CN(C)C(C)c2cccs2)cc1 (configuration not stated),-13%[44.1 µM]
SMILES,Pf Dd2 inh
CCCCOc1c(CNC(C)c2ncccc2C)cccc1OC (configuration not stated),5.6µM*
CC(=O)N(C)C1CCc2ccccc21 (configuration not stated),-14%[44.1 µM]
CC(C)(C)c1ccc(C(=O)N2CCN(c3cc(C(F)(F)F)ncn3)CC2)cc1,i
O=c1n(-c2ccc(Cl)cc2)nc2n1CCN(Cc1ccc(C(F)(F)F)cc1)C2,-19%
O=C(NC1CCCC1)C1c2ccccc2C(=O)N(C2CCCC2)C12CCCCC2 (configuration not stated),10µM*
Cc1ccc(-c2nc(C3CC(=O)N(C4CCCCC4)C3)no2)s1 (configuration not stated),-23%
CN1CCN(Cc2nc(C3(O)CCN(C4CCCC4)CC3)cs2)CC1,4%[44.1 µM]
Cc1cc2c(SCC(=O)N3CC[C@@](C)(O)[C@@H](O)C3)ncnc2s1,-19%
COc1ccc(-c2nnc(SCC(=O)NCc3ccccc3)nc2-c2ccc(OC)c(OC)c2)cc1OC,8.9µM*
O=C(NC1CC(c2cc(=O)[nH]cn2)C1)c1ncc(F)cc1F (configuration not stated),-14%
O=C(C1CCC(CNS(=O)(=O)c2ccc(Br)s2)CC1)N1CCN(c2ccccc2)CC1 (configuration not stated),-6%
CCn1c(=O)n(CC)c2cc(N3CCCCC3)c(NC(=O)Nc3ccccc3C(F)(F)F)cc21,10µM*
Cc1ccc(CN2C(=O)[C@@H]3C[C@@H](O)CN3C3(CN(CC(C)C)C3)C2=O)o1,-6%[44.1 µM]
O=C(O)CCn1ncc2cc(OC3CCN(C(=O)OCc4ccccc4)CC3)ccc21,i
c1ccc(CC2CCOC3(CCN(Cc4ccncc4)CC3)C2)cc1 (configuration not stated),-17%
O=C(NC1CCCCC1)c1ccc2c(c1)sc1nc(-c3ccccc3)cn12,i
Cc1ccc(CN2CCC3(CC2)Cc2ccccc2CNC3=O)cc1,-20%
COC(=O)CC[C@H]1CNC(=O)[C@@H]2[C@@H](CCN2Cc2csnn2)N1C,-2%[44.1 µM]
